Shown is part of a subset that was picked to be rich in hits.
ERK EGF inh = qHTS Assay for Inhibitors of the ERK Signaling Pathway using a Homogeneous Screening Assay; Stimulation with EGF | HEK293-V1b, EGF-stimulated phospho-ERK AlphaScreen | Potency, µM (top dose mostly 11.5 µM), for inactives: at the highest dose activity change, negative = inhibition, hits mostly inhibitors | hit rate 0.41% among 130,000 | AID 1454, 2008;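 further: plate controls were stimulated vehicle wells for no effect and unstimulated vehicle basal for full effect; nearly all actives have a fitted effect of over 55% in size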
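Phospho-ERK1/2 measured by AlphaScreen (SureFire) after 5 min 25 nM EGF stimulation of V1b-expressing HEK293 cells preincubated 30 min at 37C with titrated compounds; data scaled to DMSO and EGF controls, Hill-fitted AC50.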
NPSR antag = qHTS Assay for Antagonists of the Neuropeptide S Receptor: cAMP Signal Transduction; Potency, µM (titrated, usually from 38.3 µM), inactives show top-dose activity change, negative = inhibition, usual class: inhibitors; hit rate 1% among 220,000; Q6W5P4; CHO-NPSR cells, cAMP TR-FRET, antagonist mode; further: nearly all actives have a fitted effect of over 50% in size
Target sequence (Q6W5P4 whole entry, looked up): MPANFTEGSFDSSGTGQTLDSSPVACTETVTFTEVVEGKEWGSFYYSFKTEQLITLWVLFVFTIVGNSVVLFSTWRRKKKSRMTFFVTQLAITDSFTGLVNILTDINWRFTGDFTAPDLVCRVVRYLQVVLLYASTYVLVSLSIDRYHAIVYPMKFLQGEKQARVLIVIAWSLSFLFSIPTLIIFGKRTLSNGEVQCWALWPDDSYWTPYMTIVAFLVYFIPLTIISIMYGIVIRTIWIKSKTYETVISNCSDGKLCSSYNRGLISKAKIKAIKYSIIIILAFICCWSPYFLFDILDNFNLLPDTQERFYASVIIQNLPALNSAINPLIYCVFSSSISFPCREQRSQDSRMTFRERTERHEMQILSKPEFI
An asterisk follows results filed as active; u = inconclusive; x = not tested or not shown; ! = a repeat was not active; [ ] = another dose, or the depositor's remark. The call rests on the fitted dose curve; in most records, active means well fitted curve in the direction sought with a large enough effect; inconclusive means small, poorly fitted or top-dose-only effect, or another doubt; inactive means no such curve, though single readings can be large; an effect the other way counts as inactive or inconclusive. Unless noted, on the % scale 0 is the no-effect control and ±100 the full control effect; potency means the concentration at half of the fitted maximal effect.

SMILES	ERK EGF inh	NPSR antag
COc1cc(/C=C2/C(=O)NN(c3cccc(C)c3)C2=O)cc([N+](=O)[O-])c1O	-4%	-50%
CN(C)c1ccc(/C=C/c2cccc[n+]2[O-])cc1	3%[57.5 µM]	-3%
O=C(/C=C/c1ccco1)Nc1nc(-c2ccccn2)cs1	1%	-26%
CC(=O)OC1CC[C@@]2(C)C(CC[C@@]3(C)C2CC=C2C4CC(C)(C)CC[C@]4(C(=O)O)CC[C@@]23C)C1(C)C (stereo partly drawn)	0%	x
Cc1sc(NC(=O)CSC2=NCCS2)nc1-c1ccccc1	x	-14%[46.1 µM]
CCOC(=O)c1cnc(-n2nc(C)cc2C)nc1NCCc1ccccc1	x	13µM*
COc1ccccc1-[n+]1c(C)cc(/C=C2\Sc3ccccc3N2C)cc1C	-33%[57.5 µM]	6.3µM*
CCOC(=O)c1ccc(Nc2sc(C(=O)c3cccc([N+](=O)[O-])c3)c(N)c2C#N)cc1	u	53%
CC(C)N1C(=O)/C(=C/c2nc3ccccc3c(=O)n2-c2ccccc2)c2ccccc21	x	10µM*
Clc1ccccc1-c1cc(NCc2cccnc2)ncn1	6%	x
c1ccc(-c2cc3c(ccc4nonc43)nn2)cc1	x	12%[46.1 µM]
COC1=C(Nc2ccc(C)cc2)C(=O)c2ccccc2C1=O	11µM*	-30%
COc1cccc2c1C(=O)c1c(O)c3c(c(O)c1C2=O)C[C@@](O)(C(C)=O)C[C@@H]3O[C@H]1C[C@H](N)[C@H](O)[C@H](C)O1	25µM*!	u
CSc1ccc2c(c1)N(CCC1CCCCN1C)c1ccccc1S2 (stereo not drawn)	u	13µM*
C[C@@H]1CC=C[C@H]2[C@H]1C(=O)N(Cc1ccccc1)[C@H]2c1ccc(F)c(Br)c1	-1%[57.5 µM]	4µM*
Cc1sc2ncnc(NCC3COc4ccccc4O3)c2c1C (stereo not drawn)	u	14%
Cc1nc(-n2[nH]c3c(c2=O)CCCC3)[nH]c(=O)c1Cc1ccccc1	x	7.9µM*
Cc1ccc(C)n1-c1ccc(N2CCOCC2)c([N+](=O)[O-])c1	-5%[57.5 µM]	-33%
Cc1cccc2cc(/C=N/NC(=O)c3ccncc3)c(Cl)nc12	-3%[57.5 µM]	-6%
COc1ccc2o/c(=N/NC(=S)Nc3ccccc3)c(C(N)=O)cc2c1	6%	3%
CN(C)S(=O)(=O)c1ccc(Cl)c(NC(=O)COC(=O)c2ccc(O)cc2)c1	u	-28%
CC1=NNC(=O)/C1=C\c1cn(-c2ccccc2)nc1-c1ccccc1	2%	13µM*
COC1=C(OC)C(=O)c2ccccc2C1=O	10%	10%[46.1 µM]
CO[C@H]1C=CO[C@@]2(C)Oc3c(C)c(O)c4c(O)c(c(C=NN5CCN(C6CCCC6)CC5)c(O)c4c3C2=O)NC(=O)C(C)=CC=C[C@H](C)[C@H](O)[C@@H](C)[C@@H](O)[C@@H](C)[C@H](OC(C)=O)[C@@H]1C	8.9µM*	-32%
COC(=O)c1sc(NC(=S)NC(=O)c2ccccc2F)nc1C	3%	13µM*
SMILES	ERK EGF inh	NPSR antag
O=C(CN(Cc1ccco1)C(=O)Cn1nnc(-c2cccs2)n1)NCC1CCCO1 (stereo not drawn)	5%	9%
O=c1c(Br)c(Br)cnn1-c1ccccc1	-11%	10µM*
CC(C)OC(=O)[C@@H]1CC[C@H](C)[C@@H](CCC[C@@H]2C[C@@H](O)C[C@H](CC#N)O2)O1	-7%	x
C/C(CC(=O)Nc1ccc(F)cc1)=N\NC(=O)COc1ccccc1	-2%	4%
Nc1ccccc1SCc1ccccc1	7%	-3%
Cc1[nH]c2ccccc2c1/C=N/Nc1ccccc1[N+](=O)[O-]	25µM*	10µM*
C/C(CCC(=O)OC[C@H]1O[C@H](C#Cc2ccccc2)C=C[C@@H]1Oc1ccc(C)cc1)=N\O[C@@H](C)CN1CCCCc2nc(C)c(C)cc21	12%	-46%
Cc1ccc(NC(=O)C2CCN(S(=O)(=O)c3c(C)n[nH]c3C)CC2)nc1	x	-14%[46.1 µM]
CCc1ccc(NC(=O)Cn2c3[n+](c4c(F)c(F)ccc42)CCCCC3)cc1	-1%	-10%
Cc1nc(NCc2ccccc2)c2nc(-c3ccccc3)n(CCCN3CCOCC3)c2n1	8%	x
CC1=N/C(=C\c2ccc3c(c2)OCO3)C(=O)N1c1ccc(C(=O)O)cc1	5%	-25%
COc1ccc(N2C3=C(CC4=C2CCCC4=O)C(=O)CCC3)cc1	2%	-29%
O=C(NCc1ccc(F)cc1)c1cnc(-c2ccccn2)nc1C(F)(F)F	x	-1%[46.1 µM]
O=[N+]([O-])c1cc(Cl)ccc1N1CCCC1	u	-5%
Cc1ccc(-c2ccc(/C=N/O)o2)cc1[N+](=O)[O-]	11%	4%
O=S(=O)(c1ccc(Cl)c(NC(=S)N/N=C/c2c(F)cccc2F)c1)N1CCOCC1	x	-24%[46.1 µM]
CCN(CC)CCCC(C)Nc1c2ccc(Cl)cc2nc2ccc(OC)cc12 (stereo not drawn)	3%	10µM*
COc1ccc(-c2n(Cc3ccccc3)c3ccccc3[n+]2Cc2ccccc2)cc1	-2%	10µM*
COc1ccc(NS(=O)(=O)c2ccc(NC(=S)NC(=O)/C=C/c3ccccc3)cc2)nn1	7%	7.9µM*
COc1cc(NS(=O)(=O)c2ccc(OC)c(C)c2C)c(OC)cc1Cl	x	20µM*
CCOC(=O)c1ccc(N=c2sc(C(=O)OC)cc(=O)n2CCCN2CCOCC2)cc1	3%[57.5 µM]	13µM*!
Cc1cccc(/C=N/n2c(C)cc(C)c(C#N)c2=O)c1	13%	0%[46.1 µM]
O=C(Nc1ccccc1N1CCN(C(=O)c2ccccc2)CC1)c1cc2ccccc2o1	x	4µM*
CC1=C(/C=N/Nc2ccc([N+](=O)[O-])cc2[N+](=O)[O-])C(C)(C)CCC1	14µM*	-22%
COc1ccc(-c2cc(-c3cccs3)c(C#N)c(SCC(=O)NCc3ccco3)n2)cc1	x	-7%[46.1 µM]
SMILES	ERK EGF inh	NPSR antag
CCNc1ncc2nc(C)c(=O)n(Cc3cccc(OC)c3)c2n1	2%	x
COc1ccc(-c2csc(NC(=S)NC(=O)/C=C/c3ccco3)n2)cc1Br	6%[57.5 µM]	u
COc1cc(C(CCN2CCCC2)c2c(OC)cc(OC)c3ccc(=O)oc23)cc(OC)c1OC (stereo not drawn)	-9%[57.5 µM]	-43%
COc1ccc(S(=O)(=O)N(CC(=O)NC2CC2)c2ccc(C)cc2)cc1OC	x	5%[46.1 µM]
O=C(Nc1nc(-c2cccs2)c(C(=O)C(F)(F)F)s1)c1ccccc1	u	-37%
O=S(=O)(c1ccc(Cl)c(NC(=S)N/N=C/c2ccc(O)cc2)c1)N1CCOCC1	28µM*	-26%
O=C(CN1C(=O)CCC1=O)Nc1cccc2c1C(=O)NC2=O	-13%	21%
CC1(C)CC(O)C(C(O)c2cccc([N+](=O)[O-])c2)C(C)(C)N1 (stereo not drawn)	-7%	-31%
c1ccc(-c2nc(NCCCN3CCOCC3)c3ccccc3n2)cc1	x	-7%[46.1 µM]
S=C(Nc1cccc(Cl)c1)N(CCCN1CCCC1)Cc1cccn1Cc1ccc(Cl)cc1	-12%	10µM*
CCC(=O)N(CCc1ccc(S(N)(=O)=O)cc1)C1CC(=O)N(c2ccc(OC)cc2)C1=O (stereo not drawn)	3%	-6%
COc1ccc(N2CCN(C(CNC(=O)c3ccc4c(c3)OCO4)c3ccco3)CC2)cc1 (stereo not drawn)	1%	-9%

High-throughput results: PubChem BioAssay, National Center for Advancing Translational Sciences (NCATS)
